Bioassay records (PubChem BioAssay)
Rows were chosen to be rich in hits. Some 11% of all compounds tested hit in one or more screens of this group.
HPGD inh – HPGD (human) dehydrogenase inhibition. purified HPGD, NADH fluorescence kinetic, PGE2 substrate. Potency, µM, for the others: at the highest dose activity change, negative = inhibition, usual class: inhibitors. actives 4.3% (n = 150,000). AID 894; note: potency is the fitted concentration of half-maximal effect
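NADH formation kinetics: reaction with 30 uM PGE2 and 1 mM NAD+ (final), 20 nM enzyme, Tris-HCl pH 8 with Tween 20, after 15 min compound preincubation at room temperature. Fluorescence change, last versus first of five reads.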
ALDH1A1 block – ALDH1A1 (human) enzyme inhibition. AID 1030. P00352. Potency, µM (titrated, usually from 75.3 µM), for the others: at the highest dose activity, negative = inhibition, actives largely listed as inhibitors. Purified ALDH1A1, NADH fluorescence, propionaldehyde substrate. actives 7.3% (n = 220,000);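 note: potency is the fitted concentration of half-maximal effect; plate controls were no enzyme wells and a reference inhibitor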
Target sequence (P00352 whole entry, looked up): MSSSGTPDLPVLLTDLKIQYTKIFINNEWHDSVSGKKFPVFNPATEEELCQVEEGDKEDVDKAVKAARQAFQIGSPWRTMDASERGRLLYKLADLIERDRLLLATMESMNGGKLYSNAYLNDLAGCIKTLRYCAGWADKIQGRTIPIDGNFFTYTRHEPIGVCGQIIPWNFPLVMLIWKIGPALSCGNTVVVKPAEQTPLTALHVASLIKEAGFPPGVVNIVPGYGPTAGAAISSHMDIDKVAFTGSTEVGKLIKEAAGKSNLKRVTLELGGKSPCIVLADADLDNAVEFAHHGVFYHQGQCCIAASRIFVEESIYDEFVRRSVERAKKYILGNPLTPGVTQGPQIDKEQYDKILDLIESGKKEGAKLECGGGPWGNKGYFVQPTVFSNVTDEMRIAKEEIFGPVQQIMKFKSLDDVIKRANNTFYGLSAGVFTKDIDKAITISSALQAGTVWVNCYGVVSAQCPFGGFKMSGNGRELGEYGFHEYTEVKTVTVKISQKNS
PNC assembly inh – inhibitors of perinucleolar compartment assembly. PC3M PTB-GFP, PNC prevalence imaging, 16 h; hits give low values. activity change (PNC), negative = inhibition, % at 10 µM. actives 3.1% (n = 140,000);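 active = readout at or below -70, meaning at least 70% loss of cells showing the perinucleolar compartment, a nuclear body marking cancer cells; inconclusive = readout between -30 and a set limit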;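 note: plate controls were DMSO wells for no effect and camptothecin positive control wells for full effect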
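Read-out is percentage of cells bearing a perinucleolar compartment, from automated 20x imaging of fixed, Hoechst-stained PC3M PTB-GFP cells. Cells were seeded 4 h, then exposed 16 h to compound (23 nl of library stock) in duplicate plates.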
An asterisk follows results filed as active; ? = inconclusive; . = no result given; [ ] = remark or other dose. Unless noted, calls come from the whole dose curve; as a rule, active = well fitted inhibition curve with a large enough effect (not every such curve was filed as active); inconclusive = small, poorly fitted or top-dose-only effect, or another doubt; inactive = no such curve, though single readings can be large or run the other way. Unless noted, % is set by controls: 0 for no effect and ±100 for the full control effect.

SMILES | HPGD inh | ALDH1A1 block | PNC assembly inh
COc1ccccc1NC(=O)c1cc(OC)c(OC)cc1[N+](=O)[O-] | . | 8% | .
CC(C)CCSc1nc2c(c(=O)[nH]c(=O)n2C)n1CCc1ccccc1 | -14% | ? | 81
CCNC(=S)NNC(=O)c1ccccc1Cl | -5% | 16% | -81*
O=S(=O)(O)c1cc(S(=O)(=O)O)c2c(N=Nc3cccc4ccccc34)c(O)ccc2c1 | -8% | ? | .
COc1ccc(C2C(C#N)=C(SC)NC3=C2C(=O)CC(C)(C)C3)cc1 (stereo unspecified) | -22% | 14µM* | ?
Cn1c(SCc2nc3ccccc3c(=O)[nH]2)nnc1-c1ccco1 | -6% | ? | ?
O=C(CCSCCc1ccccn1)Nc1ccc(Br)cc1F | ? | ? | 22
COC(=O)N1CCC2(CCCN(c3ccc(-c4ccccc4)cc3)C2)CC1 | -25% | ? | .
Cc1cc(C)n(CC(O)CN2c3ccccc3Sc3ccccc32)n1 (stereo unspecified) | -10% | -3% | 19
O=S1(=O)CC=C(CSC(=S)NC2CCS(=O)(=O)C2)C1 (stereo unspecified) | . | 19µM* | .
Cc1ccc(S(=O)(=O)N[C@H](CN)C(=O)O)cc1 | -1% | 6%[13.5 µM] | .
S=C(Nc1ccc(Br)cc1)NC1CCCCC1 | -9% | 2% | 14
COc1ccccc1CN=Cc1[nH]c2ccc(Br)c(Cl)c2c1O | 13µM* | 0.79µM* | 19
CCC1(C)CC2(CCCN(CCC(=O)c3ccccc3)C2)CCO1 (stereo unspecified) | . | 0.71µM* | .
CCOC(=O)c1c(NC(=O)c2noc3c2CCCC3)sc(C)c1C | ? | 22µM* | 1
COC(=O)CCC/C=C1/SCC(NC(=O)c2ccccc2)C1O (stereo unspecified) | -12% | ? | ?
CCOC(=O)C1CSC(CC(=O)Nc2ccc(Cl)cc2)C(=O)N1 (stereo unspecified) | -4% | ? | 34
Cc1nnc(C)c2c(C)n(C(C)c3ccccc3)c(C)c12 (stereo unspecified) | -15% | -10% | 18
O=c1[nH]nc(SCCS(=O)(=O)c2ccc(F)cc2)n1-c1ccc2c(c1)OCCO2 | . | 20µM* | .
CCCOn1c(OCC(C)C)nc2ccccc2c1=O | -15% | 22µM* | 24
COc1ccc(C(=O)NCCc2c[nH]c3ccccc23)cc1S(=O)(=O)N1CCOCC1 | 2% | -1% | -21
CC1Cc2ccccc2N1C(=O)c1cc2sccc2n1Cc1ccc(F)cc1 (stereo unspecified) | -16% | -4% | 189
Nc1ncnc2c1nc(Br)n2C1O[C@H]2COP(=O)(O)O[C@@H]2C1O (stereo partly specified) | -6% | 3% | .
O=C(CN1C(=O)S/C(=C/c2cccs2)C1=O)N1CCOCC1 | -6% | -6% | 6
CN(C)CCNC(=O)c1sc2cccc(F)c2c1Cl | . | 14µM* | .
SMILES | HPGD inh | ALDH1A1 block | PNC assembly inh
C/C(Cn1cnc([N+](=O)[O-])n1)=N\NC(=O)c1cccnc1 | -6% | 4% | -17
Cc1ccccc1-n1c(C)nnc1SCC(=O)N1CC(=O)Nc2ccccc21 | -4% | -3% | 2
Cc1cc(NC(=O)CSc2nnc(-c3ccccc3)c(-c3ccccc3)n2)no1 | . | 2% | .
O=S(=O)(c1ccc(N=C2NN=C(c3cc(F)ccc3F)CS2)cc1)N1CCOCC1 | . | 28µM* | .
O=C(COc1ccc(Cl)cc1)OCC(=O)N1CCCc2ccccc21 | -3% | 10% | -15
O=c1c(-c2cc(O)c(O)c(O)c2)coc2cc(O)c(O)c(O)c12 | 7.1µM* | 25µM* | .
CCO[C@@H]1OC(C(=O)N2CCN(C)CC2)=C[C@H](c2ccc(C(F)(F)F)cc2)[C@H]1CCCO | . | 10% | .
Cc1cccc(Nc2ccccc2)c1 | -13% | 12% | ?
CC1CC(CC(=O)NNc2nc(-c3ccccc3)cs2)C(=O)O1 (stereo unspecified) | . | -4% | .
CCCCNC(=O)c1ccc(S(=O)(=O)c2ccc(Cl)cc2)c(NC(C)=O)c1 | -6% | 5% | -17
CCOC(=O)c1ccc(NC(=O)C2C3C=CC(C3)C2C(=O)O)cc1 (stereo unspecified) | -9% | ? | 7
CC(=O)Oc1ccc(OC(C)=O)c(SCCCCCN2CCOCC2)c1 | 18µM* | 3% | 93
Cn1c(SCc2nc3ccccc3[nH]2)nnc1-c1ccccn1 | 1% | 8% | ?
Cc1ccc(NC(=O)CSC2=C(C#N)C(c3ccc4c(c3)OCO4)CC(=O)N2)cc1C (stereo unspecified) | -10% | 1% | -100*
NC(=O)C1(N2CCCCC2)CCN(C(=S)Nc2ccc(F)c(Cl)c2)CC1 | . | -4% | .
NC(=O)C1=C[C@@H](c2ccccc2)C[C@@H](OCc2ccc(CO)cc2)O1 | . | -3% | .
COc1ccc(-c2ccc(/C=N/NC(=O)c3cccnc3)o2)c([N+](=O)[O-])c1 | -20% | 5% | 1
Cc1onc(-c2ccccc2)c1C(=O)N/N=C/c1ccc([N+](=O)[O-])s1 | ? | -6% | 31
CN(Cc1ccon1)Cc1cn(Cc2ccccc2)nc1-c1ccc2c(c1)OCO2 | . | 0% | .
N#CCCCN1C(=O)C(=C(C#N)C#N)c2ccccc21 | . | 0.79µM* | .
Cn1c(=O)c([N+](=O)[O-])c(NCC(O)c2ccccc2)c2ccccc21 (stereo unspecified) | 25µM* | ? | -22
CC(C)(C)C(=O)Cn1c(=N)n(Cc2ccccc2)c2ccccc21 | -1% | -7% | -119*
O=C(CNC(=O)c1ccco1)OCc1c(F)cccc1Cl | 0% | 14% | 68
O=C(CSC1CC(=O)N(CCc2ccccc2)C1=O)Nc1cccc(Cl)c1 (stereo unspecified) | 7.9µM* | -7% | -2
S=c1[nH]nc(CSc2nc3ccccc3s2)n1C1CCCCC1 | 7.1µM* | 3.2µM* | 21
SMILES | HPGD inh | ALDH1A1 block | PNC assembly inh
CC(=O)N(C)c1nc(-c2ccc(Cl)cc2)cs1 | -9% | 1% | 42
COC(=O)c1cccc(NC(=O)c2nn(C(C)C)c(=O)c3ccccc23)c1 | -9% | -5% | 11
Cc1[nH]nc(SCC(=O)N2CCCCC2)c1[N+](=O)[O-] | 28µM* | ? | 27
CC(C)CN1CCC2(CC1)CCN(C(=O)c1csnn1)CC2 | -2% | 5% | .
Cc1sc(NC(=S)NC(=O)C2CCCCC2)c(C(N)=O)c1C | -28% | ? | 13
Cc1ccc(NC(=O)c2ccc(N3CCOCC3)c([N+](=O)[O-])c2)cc1S(=O)(=O)N1CCOCC1 | -4% | ? | -4
COc1ccc(CN2C(=O)NC(C)(c3ccc(C)cc3)C2=O)cc1F (stereo unspecified) | . | 0.35µM* | .
